# Key:
# Experiment in all cases: DAPPL (digital affinity profiling via proximity ligation, sequencing); 10 mM Tris-HCl pH 7.5, 50 mM NaCl, 1 mM DTT, 4% glycerol, room temperature, 30 min; GST-TFs on glutathione beads, 16-mer random dsDNA library, 0.1% formaldehyde crosslink after washing; high values mean tight binding
# Conditions in all cases: protein: recombinant; tags: N-terminal GST; dsDNA, one strand shown
# FLI1 = target: T1, FLI1 (Homo sapiens, UniProt Q01543 1-452)
# T1 sequence: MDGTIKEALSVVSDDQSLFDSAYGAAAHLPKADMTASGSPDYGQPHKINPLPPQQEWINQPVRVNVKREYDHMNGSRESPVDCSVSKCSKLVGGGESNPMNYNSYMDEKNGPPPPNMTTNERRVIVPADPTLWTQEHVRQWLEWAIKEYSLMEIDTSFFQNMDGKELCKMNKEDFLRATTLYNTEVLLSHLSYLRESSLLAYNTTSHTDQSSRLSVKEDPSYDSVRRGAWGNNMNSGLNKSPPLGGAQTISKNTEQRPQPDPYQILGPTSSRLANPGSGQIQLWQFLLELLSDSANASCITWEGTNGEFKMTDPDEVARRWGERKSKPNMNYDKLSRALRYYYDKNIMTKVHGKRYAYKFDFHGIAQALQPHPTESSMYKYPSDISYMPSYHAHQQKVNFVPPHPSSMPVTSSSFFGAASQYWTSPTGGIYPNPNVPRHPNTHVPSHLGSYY
# Summary of the method: (§1)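 In yeast, human transcription factors were expressed with a GST fusion, then pulled down on glutathione beads and given DNA barcodes. Pooled with a tag-only sample, they were exposed to 200 nmole of a 16-mer random double-stranded DNA library (Tris/NaCl/DTT/glycerol buffer, room temperature, 30 min), washed, crosslinked with 0.1% formaldehyde, proximity-ligated using BsaI/T4 ligase for 1 h at 37 °C, PCR-amplified and read on an Illumina NextSeq500. Each hexamer's frequency of reads for a factor, divided by the matching frequency for the tag-only sample, gives the binding signal.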
# ELK1 = target: T2, ELK1 (Homo sapiens, UniProt P19419 1-428)
# T2 sequence: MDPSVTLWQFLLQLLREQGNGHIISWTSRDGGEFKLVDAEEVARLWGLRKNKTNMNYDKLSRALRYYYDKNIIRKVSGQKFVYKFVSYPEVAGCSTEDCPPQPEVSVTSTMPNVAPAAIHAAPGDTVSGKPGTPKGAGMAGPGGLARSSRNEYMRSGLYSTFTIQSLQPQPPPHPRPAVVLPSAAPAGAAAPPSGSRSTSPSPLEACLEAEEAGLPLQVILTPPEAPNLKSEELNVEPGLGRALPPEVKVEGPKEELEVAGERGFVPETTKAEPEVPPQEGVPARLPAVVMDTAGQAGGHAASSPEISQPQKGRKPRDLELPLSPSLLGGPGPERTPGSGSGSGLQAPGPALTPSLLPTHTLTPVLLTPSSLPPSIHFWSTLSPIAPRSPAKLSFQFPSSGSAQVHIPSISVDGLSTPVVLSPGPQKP
# Summary of the method: as §1
# GABPA = target: T3, GABPA (Homo sapiens, UniProt Q06546 1-454)
# T3 sequence: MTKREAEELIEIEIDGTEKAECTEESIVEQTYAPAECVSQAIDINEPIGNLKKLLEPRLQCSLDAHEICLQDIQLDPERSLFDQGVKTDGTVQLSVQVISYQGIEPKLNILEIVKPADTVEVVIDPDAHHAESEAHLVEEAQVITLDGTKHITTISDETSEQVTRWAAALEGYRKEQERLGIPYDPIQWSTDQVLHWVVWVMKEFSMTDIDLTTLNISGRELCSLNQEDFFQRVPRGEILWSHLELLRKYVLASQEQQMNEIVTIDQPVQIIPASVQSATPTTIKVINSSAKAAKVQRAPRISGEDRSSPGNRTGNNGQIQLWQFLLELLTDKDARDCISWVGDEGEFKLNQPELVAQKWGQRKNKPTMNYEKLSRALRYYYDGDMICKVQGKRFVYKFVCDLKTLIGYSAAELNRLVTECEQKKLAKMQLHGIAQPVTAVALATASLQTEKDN
# Summary of the method: as §1
# ERG = target: T4, ERG (Homo sapiens, UniProt P11308 1-479)
# T4 sequence: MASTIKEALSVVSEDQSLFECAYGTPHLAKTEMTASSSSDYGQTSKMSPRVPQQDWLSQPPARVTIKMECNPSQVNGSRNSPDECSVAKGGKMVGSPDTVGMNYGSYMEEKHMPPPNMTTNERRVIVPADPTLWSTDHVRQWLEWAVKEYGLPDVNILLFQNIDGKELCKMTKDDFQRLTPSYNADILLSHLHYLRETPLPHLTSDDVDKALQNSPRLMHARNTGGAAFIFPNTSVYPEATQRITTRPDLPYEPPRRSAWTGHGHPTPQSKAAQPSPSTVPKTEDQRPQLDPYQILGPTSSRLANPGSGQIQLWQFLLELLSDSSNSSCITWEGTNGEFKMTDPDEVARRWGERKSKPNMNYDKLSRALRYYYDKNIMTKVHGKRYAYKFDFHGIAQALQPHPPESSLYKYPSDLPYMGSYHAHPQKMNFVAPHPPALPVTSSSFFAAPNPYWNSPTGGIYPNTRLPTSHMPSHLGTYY
# Summary of the method: as §1
# ELF1 = ELF1 (Homo sapiens, UniProt P32519 1-619)
# Summary of the method: as §1
# EHF = target: T5, EHF (Homo sapiens, UniProt Q9NZC4 1-300)
# T5 sequence: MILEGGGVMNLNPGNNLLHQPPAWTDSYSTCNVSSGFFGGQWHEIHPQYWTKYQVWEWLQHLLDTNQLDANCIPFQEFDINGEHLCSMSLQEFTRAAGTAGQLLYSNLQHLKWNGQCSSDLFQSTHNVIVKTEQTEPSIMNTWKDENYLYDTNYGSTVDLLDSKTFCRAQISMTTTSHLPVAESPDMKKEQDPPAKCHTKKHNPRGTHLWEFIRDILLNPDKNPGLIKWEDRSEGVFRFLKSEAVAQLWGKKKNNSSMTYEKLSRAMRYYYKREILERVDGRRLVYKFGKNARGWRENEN
# Summary of the method: as §1
# SPI1 = SPI1 (Homo sapiens, UniProt P17947 1-270)
# Summary of the method: as §1
# SPIB = SPIB (Homo sapiens, UniProt Q01892 1-262)
# Summary of the method: as §1
# ELK3 = target: T6, ELK3 (Homo sapiens, UniProt P41970 1-407)
# T6 sequence: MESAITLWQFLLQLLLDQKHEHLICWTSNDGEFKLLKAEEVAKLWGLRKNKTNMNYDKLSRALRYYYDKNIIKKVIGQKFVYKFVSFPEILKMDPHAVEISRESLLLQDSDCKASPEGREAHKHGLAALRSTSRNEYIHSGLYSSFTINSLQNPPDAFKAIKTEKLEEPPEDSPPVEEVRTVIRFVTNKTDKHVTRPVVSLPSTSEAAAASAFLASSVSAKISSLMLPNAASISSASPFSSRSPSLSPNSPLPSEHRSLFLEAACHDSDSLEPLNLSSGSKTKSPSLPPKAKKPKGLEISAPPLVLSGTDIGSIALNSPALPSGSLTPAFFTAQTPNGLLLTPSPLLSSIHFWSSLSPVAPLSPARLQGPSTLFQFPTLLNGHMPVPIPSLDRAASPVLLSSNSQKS
# Summary of the method: as §1
# Sequence of ELF1 (P32519 whole entry): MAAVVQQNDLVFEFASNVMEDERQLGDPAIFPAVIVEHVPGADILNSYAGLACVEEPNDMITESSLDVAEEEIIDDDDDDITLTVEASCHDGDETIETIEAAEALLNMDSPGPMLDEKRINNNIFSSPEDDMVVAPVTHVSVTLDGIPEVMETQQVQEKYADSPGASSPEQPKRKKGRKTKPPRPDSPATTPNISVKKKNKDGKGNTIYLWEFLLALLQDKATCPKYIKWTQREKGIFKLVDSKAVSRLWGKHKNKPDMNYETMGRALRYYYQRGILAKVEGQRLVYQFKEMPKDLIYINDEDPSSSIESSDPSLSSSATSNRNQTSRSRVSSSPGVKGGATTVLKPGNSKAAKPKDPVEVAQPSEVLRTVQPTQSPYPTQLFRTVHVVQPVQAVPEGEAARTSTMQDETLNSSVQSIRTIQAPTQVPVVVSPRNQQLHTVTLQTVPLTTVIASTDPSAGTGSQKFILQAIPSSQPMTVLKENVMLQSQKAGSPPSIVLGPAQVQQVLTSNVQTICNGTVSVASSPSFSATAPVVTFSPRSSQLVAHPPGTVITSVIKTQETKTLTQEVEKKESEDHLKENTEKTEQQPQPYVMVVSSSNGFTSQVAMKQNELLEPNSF
# Sequence of SPIB (Q01892 whole entry): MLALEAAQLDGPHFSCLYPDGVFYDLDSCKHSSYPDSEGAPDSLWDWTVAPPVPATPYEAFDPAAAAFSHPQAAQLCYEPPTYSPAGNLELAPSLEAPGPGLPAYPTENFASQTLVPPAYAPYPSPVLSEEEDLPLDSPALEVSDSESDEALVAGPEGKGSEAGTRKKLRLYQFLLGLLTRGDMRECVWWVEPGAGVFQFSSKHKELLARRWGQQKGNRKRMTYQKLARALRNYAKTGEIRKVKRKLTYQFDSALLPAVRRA
sequence,measurement,setting,value
TCCGTC,binding signal,FLI1,"1.24 fold enrichment (6-mer frequency, TF over GST control)"
same,binding signal,ELK1,"1.43 fold enrichment (6-mer frequency, TF over GST control)"
same,binding signal,GABPA,"1.29 fold enrichment (6-mer frequency, TF over GST control)"
same,binding signal,ERG,"1.49 fold enrichment (6-mer frequency, TF over GST control)"
same,binding signal,ELF1,"1.36 fold enrichment (6-mer frequency, TF over GST control)"
same,binding signal,EHF,"1.41 fold enrichment (6-mer frequency, TF over GST control)"
same,binding signal,SPI1,"1.28 fold enrichment (6-mer frequency, TF over GST control)"
same,binding signal,SPIB,"1.56 fold enrichment (6-mer frequency, TF over GST control)"
same,binding signal,ELK3,"1.47 fold enrichment (6-mer frequency, TF over GST control)"

# Source: publication PMC7862700, “An all-to-all approach to the identification of sequence-specific readers for epigenetic DNA modifications on cytosine”
